Results as given in PubChem BioAssay (NCATS).
Inconclusive results are not listed. Where a call stands in place of a potency, no number is given. Active and inactive are the calls of the source. Calls come from the whole dose curve; as a rule, active = well fitted inhibition curve with a large enough effect; inconclusive = small, poorly fitted or top-dose-only effect; inactive = flat fitted curve, though single readings scatter.

Tests used:
Assay in all cases: qHTS assay to identify novel small-molecules to repurpose for Merkel cell carcinoma treatment (AID 1296009); note: nearly all actives have a fitted effect of over 60% in size
NIH3T3 = settings: MCC and control cell lines, CellTiter-Glo viability, 72 h; at 44.8 µM (top of the series) unless noted
Method in brief: (§1)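 qHTS format: cells treated with library compounds in DMSO across 8 (NPC) or 11 (MIPE) concentrations. Readout after 72 hr at 37 degree celsius was CellTiter-Glo luminescence.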

CRL-7250 = settings: MCC and control cell lines, CellTiter-Glo viability, 72 h; at 44.8 µM (top of the series) unless noted
Method in brief: as §1

HEK293T = settings: MCC and control cell lines, CellTiter-Glo viability, 72 h; at 44.8 µM (top of the series) unless noted
Method in brief: as §1

HACAT = settings: MCC and control cell lines, CellTiter-Glo viability, 72 h; at 44.8 µM (top of the series) unless noted
Method in brief: as §1

MCC-13 = settings: MCC and control cell lines, CellTiter-Glo viability, 72 h
Method in brief: as §1

MCC-26 = settings: MCC and control cell lines, CellTiter-Glo viability, 72 h
Method in brief: as §1

MKL-1 = settings: MCC and control cell lines, CellTiter-Glo viability, 72 h
Method in brief: as §1

MKL-2 = settings: MCC and control cell lines, CellTiter-Glo viability, 72 h
Method in brief: as §1

UISO = settings: MCC and control cell lines, CellTiter-Glo viability, 72 h
Method in brief: as §1

WaGa = settings: MCC and control cell lines, CellTiter-Glo viability, 72 h
Method in brief: as §1
Potency is the fitted concentration of half-maximal effect.

Structure (SMILES): Clc1ccc(OCC2=NCCN2)cc1Cl
- outcome (NIH3T3): inactive

Structure (SMILES): CC1C/C=C/C(O)C(O)CC/C=C/c2cc(O)cc(O)c2C(=O)O1 (stereo unspecified)
- outcome (CRL-7250): inactive
- outcome (HEK293T): inactive

Structure (SMILES): C[C@@H]1C(=O)O[C@H]2[C@H](O)[C@@]34[C@@H]5OC(=O)[C@@]3(O[C@@H]3OC(=O)[C@@H](O)[C@@]34[C@H](C(C)(C)C)[C@H]5O)[C@@]12O
- outcome (HACAT): inactive [at 17.4 µM]

Structure (SMILES): COc1cc(C)[nH]c(=O)c1CNC(=O)c1c(C)n([C@H](C)C2CCOCC2)c2ccccc12
- outcome (CRL-7250): inactive
- outcome (HEK293T): inactive
- outcome (NIH3T3): inactive

Structure (SMILES): C[C@@]1(C(=O)O)CC[C@]2(C)CC[C@]3(C)C4=CC(=O)c5cc(O)c(O)cc5[C@]4(C)CC[C@@]3(C)[C@@H]2C1
- outcome (CRL-7250): inactive [at 17.4 µM]
- outcome (HACAT): inactive [at 17.4 µM]
- outcome (NIH3T3): inactive [at 17.4 µM]

Structure (SMILES): CN(C)CCc1c[nH]c2ccc(CN3CCN(C)S3(=O)=O)cc12
- outcome (HACAT): inactive

Structure (SMILES): OCCCCC#Cc1cncc(OC[C@@H]2CCN2)c1
- outcome (CRL-7250): inactive
- outcome (HACAT): inactive
- outcome (NIH3T3): inactive

Structure (SMILES): CCC(C)(C#N)O[C@@H]1O[C@H](CO)[C@@H](O)[C@H](O)[C@H]1O (stereo partly specified)
- outcome (HACAT): inactive
- outcome (HEK293T): inactive

Structure (SMILES): C[C@@]12C[C@@H](c3ccoc3)OC(=O)C1CC[C@]1(C)[C@H]2[C@H]2C=C[C@]1(O)C(=O)O2 (stereo partly specified)
- outcome (CRL-7250): inactive
- outcome (HEK293T): inactive
- outcome (NIH3T3): inactive

Structure (SMILES): COC1CC(=O)C23C(=O)NC(CC(C)C)C2C(C)=C(C)C(OO)C3/C=C(\C)CCC(O)C1O (stereo unspecified)
- outcome (CRL-7250): inactive [at 17.4 µM]
- outcome (HACAT): inactive [at 17.4 µM]
- outcome (NIH3T3): inactive [at 17.4 µM]

Structure (SMILES): CCc1c(C(=O)C(N)=O)c2c(OCC(=O)OC)cccc2n1Cc1ccccc1
- outcome (CRL-7250): inactive
- outcome (HEK293T): inactive

Structure (SMILES): COC(=O)C1(C)CCC(O)C2(C)c3c(O)cc(C(C)C)cc3C(O)C(OC(C)=O)C12 (stereo unspecified)
- outcome (CRL-7250): inactive [at 17.4 µM]
- outcome (HEK293T): inactive [at 17.4 µM]

Structure (SMILES): COc1c(C(C)C)cc2c(c1O)[C@@]1(C(=O)O)CCCC(C)(C)C1CC2 (stereo partly specified)
- outcome (CRL-7250): inactive
- outcome (HEK293T): inactive

Structure (SMILES): OC1(c2ccc(Cl)cc2)c2ccccc2C2=NCCN21 (stereo unspecified)
- outcome (CRL-7250): inactive
- outcome (NIH3T3): inactive

Structure (SMILES): CCN1C[C@]2(COC)[C@H](O)C[C@H](OC)[C@]34[C@@H]5C[C@]6(O)[C@H](OC(=O)c7ccccc7)[C@@H]5[C@@](O)([C@H]([C@H](OC)[C@H]23)[C@@H]14)[C@@H](O)[C@@H]6OC
- outcome (CRL-7250): inactive
- outcome (HEK293T): inactive

Structure (SMILES): CCCCCOc1cc2c(cc1-c1cc(/C=C/C(=O)O)ccc1O)C(C)(C)CCC2(C)C
- outcome (HACAT): inactive
- outcome (HEK293T): inactive

Structure (SMILES): C1=C2CCCN[C@H]2[C@@H]2C[C@H]1[C@H]1CCCCN1C2
- outcome (CRL-7250): inactive
- outcome (NIH3T3): inactive

Structure (SMILES): CC(C)(C)c1cc(C(C)(C)C)c2c(c1)C(O)(C(F)(F)F)C(=O)O2 (stereo unspecified)
- outcome (CRL-7250): inactive
- outcome (HACAT): inactive
- outcome (NIH3T3): inactive

Structure (SMILES): CCCN1CCO[C@H]2c3cc(O)ccc3OC[C@@H]21
- outcome (CRL-7250): inactive
- outcome (HEK293T): inactive

Structure (SMILES): N#C[C@@H](O[C@@H]1O[C@H](CO[C@@H]2O[C@H](CO)[C@@H](O)[C@H](O)[C@H]2O)[C@@H](O)[C@H](O)[C@H]1O)c1ccccc1
- outcome (HACAT): inactive [at 17.4 µM]

Structure (SMILES): CC[C@H]1CN2CC[C@H]1C[C@H]2[C@H](O)c1ccnc2ccc(OC)cc12
- outcome (CRL-7250): inactive
- outcome (HACAT): inactive
- outcome (NIH3T3): inactive

Structure (SMILES): C=CC(C)(C)c1[nH]c2cccc3c2c1C[C@@H]1[C@@H]3[C@@H](OC(C)=O)[C@H](C)CN1C
- outcome (HACAT): inactive
- outcome (HEK293T): inactive

Structure (SMILES): Cc1c(Cl)cccc1S(=O)(=O)Nc1nc(CC(=O)N2CCN(C)CC2)cs1
- outcome (HACAT): inactive
- outcome (NIH3T3): inactive

Structure (SMILES): O=C(N1CCOCC1)N1CCN(c2ccc(Cl)cc2)CC1
- outcome (CRL-7250): inactive
- outcome (HACAT): inactive
- outcome (NIH3T3): inactive

Structure (SMILES): C=C(CO)C(=O)O[C@H]1C/C(C)=C/CC/C(CO)=C/[C@H]2OC(=O)C(=C)[C@H]12
- outcome (HACAT): inactive
- outcome (NIH3T3): inactive

Structure (SMILES): C=CC(C)(O)CC/C=C(\C)C(=O)O[C@H]1[C@H](O)[C@@H](CO)O[C@@H](OC(=O)[C@]23CCC(C)(C)CC2C2=CCC4[C@@]5(C)CC[C@H](O[C@@H]6O[C@H](CO[C@@H]7OC[C@H](O)[C@H](O)[C@H]7O[C@@H]7OC[C@@H](O)[C@H](O)[C@H]7O)[C@@H](O)[C@H](O)[C@H]6O)C(C)(C)C5CC[C@@]4(C)[C@]2(C)CC3)[C@@H]1OC1OC(C)C(O[C@@H]2OC[C@@H](O)[C@H](O[C@@H]3OC[C@@H](O)[C@H](O)[C@H]3O)[C@H]2O)C(O)C1O (stereo partly specified)
- outcome (HACAT): inactive [at 9.27 µM]
- outcome (NIH3T3): inactive [at 9.27 µM]

Structure (SMILES): COC1CC(OC2CCC3(C)C(=CCC4C3CCC3(C)C(C(C)OC5OC(COC6OC(CO)C(O)C(O)C6O)C(O)C(O)C5O)CCC43O)C2)OC(C)C1OC1OC(C)C(O)C(OC)C1O (stereo unspecified)
- outcome (HACAT): inactive [at 9.27 µM]

Structure (SMILES): COC1CC(O[C@H]2CC[C@@]3(C)C(=CCC4C3C(O)[C@@H](O)[C@]3(C)[C@@H](C(C)=O)CC[C@]43O)C2)OC(C)C1OC1CC(OC)C(OC2OC(C)C(O)C(O)C2O)C(C)O1 (stereo partly specified)
- outcome (HACAT): inactive [at 9.27 µM]
- outcome (HEK293T): inactive [at 9.27 µM]
- outcome (NIH3T3): inactive [at 9.27 µM]

Structure (SMILES): CN1[C@H]2C[C@H](OC(=O)[C@H](CO)c3ccccc3)C[C@@H]1[C@@H](O)C2
- outcome (HACAT): inactive
- outcome (HEK293T): inactive
- outcome (NIH3T3): inactive

Structure (SMILES): CCCCCCn1c(=O)c(C(=O)Nc2ccc(C(=O)OCCC)cc2)c(O)c2ccccc21
- outcome (HACAT): inactive [at 9.27 µM]
- outcome (HEK293T): inactive [at 9.27 µM]

Structure (SMILES): C[CH2][Hg][S]c1ccccc1C(=O)O
- Potency (MCC-13): 15 µM (active)
- Potency (MCC-26): 15 µM (active)
- Potency (MKL-1): 2.99 µM (active)
- Potency (MKL-2): 0.944 µM (active)
- Potency (UISO): 2.99 µM (active)
- Potency (WaGa): 2.66 µM (active)
